The results in this text go back to PubChem BioAssay.

Values without a mark were called inactive.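 How the source made its calls: active means viability at or below 10% of carrier control in both of two separate runs; inconclusive means viability at or below 10% in only one of the two runs; inactive means the rest.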

The experiment can be described thus: SK-BR-3 cell growth inhibitors, pilot screen, 24 h, human (AID 572).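 Further: compound exposure lasted between 18 and 24 h rather than exactly 24 h; 100% = carrier-treated control wells.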 Conditions: SK-BR-3 viability, CellTiter-Glo luminescence, at 10 µM, active compounds read low. Background: Cellular ATP, detected with luciferase, serves as a proxy for viable cell number.
`COc1ccc(C(=O)Nn2c(SCC(=O)NCC3CCCO3)nc3ccccc3c2=O)cc1` (stereo not given): the viability (usually a read-out of living cells in per cent, often relative to untreated cells) is 92.5%.
The value for `COc1ccc(Cc2nnc3n2N=C(c2cc4ccccc4o2)CS3)cc1OC` was 77%; that for `CC1(C)OC(=O)N(c2cccnc2)C1(C)O` (stereo not given) was 117%.
The value for `O=c1/c(=C/c2ccco2)sc2nc(-c3ccccc3Br)nn12` was 97%; that for `CC1Cc2ccccc2N1C(=O)CSc1nc2ccccc2n1CC(=O)N1CCOCC1` (stereo not given) was 97%; that for `Cc1oc(-c2ccccc2F)nc1CS(=O)(=O)CC(=O)N1CCCCCC1` was 99%.
The value for `O=C(NCc1cccnc1)c1ccc(Cl)c(Cl)c1` was 89%; that for `COc1cccc(C(=O)Nc2ccc(NC(C)=O)cn2)c1` was 98%; that for `CCN(C(=O)CN1CCN(c2ccccc2OC)CC1)c1c(N)n(Cc2ccccc2)c(=O)[nH]c1=O` was 113%.
On to `CCOC(=O)n1c(SCC(=O)N(CC)CC)nc2ccccc21`, for which the viability was 118%.
As to `CCOC(=O)C1CCN(c2c(NC3CCCCCCC3)c(=O)c2=O)CC1`, the viability was 90%.
On to `CCOC(=O)NC(=O)CSc1nnnn1-c1ccc(Cl)cc1`, for which the viability was 86.5%.
Under `COc1cccc(-n2c(C)nc3c(cnn3-c3ccc(Cl)cc3)c2=O)c1` stands 92.5%; under `CN(CC(O)COCc1cccs1)C1CCCCC1` (stereo not given), 93.5%; under `O=C(O)CSc1ccc2ccccc2n1`, 95.5%.
Under `CN(C)Cc1c(O)ccc2oc(Cc3ccccc3)cc12` stands 90%; under `COC(=O)c1[nH]c(C)c(/C(O)=C2\C(=O)C(=O)N(CCN(C)C)C2c2ccccc2OC)c1C` (stereo not given), 88%; under `CC1(C)Cc2c(sc3c2c(=N)n(Cc2ccco2)c(=O)n3Cc2ccccc2)CO1`, 98.5%.
As for `CCn1nnnc1SCC(=O)N1CCOCC1`, the viability is 116%.
The value for `CN(C)c1ccc(C=Nc2ccc(N(C)C)cc2)cc1` was 104%.
As to `CCCC(=O)Nc1ccc(OCC(=O)OC)cc1`, the viability was 99.5%.
The value for `CCn1cc(C(=O)NCCN(C)CCc2ccccc2)c(=O)c2cc(S(=O)(=O)N(C)C)ccc21` was 90%; that for `COc1cccc(-c2cc(C(=O)N3CCCc4ccccc43)no2)c1` was 110%.
Under `O=C(Cn1c(NCCO)nc2ccccc21)c1ccccc1` stands 100%.
Under `CCOC(=O)N1CCC(N2C(=O)c3ccccc3C2Nc2cccnc2)CC1` (stereo not given) stands 91.5%; under `CCCCCCNS(=O)(=O)c1ccc(Cl)s1`, 85%; under `COC(=O)c1cc(=O)n2c(-c3ccc(OC)cc3)csc2n1`, 110%.
Turning to `COC(=O)/C=c1/s/c(=C(/C#N)C(=O)N2CCOCC2)n(-c2ccccc2)c1=O`, the viability is 116%.
Take `CCOc1ccc2[nH]cc(C(=O)N3CCN(CC)CC3)c(=O)c2c1`: the viability was 98%.
Consider `CCCCN(CCCNC(=O)C1CCN(S(=O)(=O)CC)CC1)c1ccccc1`, for which the viability is 87%.
On to `COc1ccc(-c2nnn(CCc3nn[nH]n3)n2)cc1OC`, for which the viability was 119%.
Under `CCCCC(=NCCO)C1=C(O)C(C(=O)OC)C(C)(C)CC1=O` (stereo not given) stands 90.5%; under `COC1CCCCC1NS(=O)(=O)c1ccccc1` (stereo not given), 106%.
For the compound `Nc1c(N2CCCCC2)c(=O)[nH]c(=O)n1-c1ccccc1`, the viability is 105%.
`O=C(CN1C(=O)CCSc2ccccc21)Nc1ccc2c(c1)OCO2`: the viability was 124%.
Under `Cc1cc(C)c2oc(=O)cc(CN3CCOCC3)c2c1` stands 102%; under `OCc1nc2ccccc2n1CCCOc1ccccc1`, 80.5%; under `CC(C)(C)c1ccc2c(c1)OCC(C(=O)O)O2` (stereo not given), 99.5%.
Under `O=C1C2C3C=CC(C3=C3CCCCC3)C2C(=O)N1c1ccccc1` (stereo not given) stands 131%; under `CCCN1C(=O)c2cc(C(=O)O)ccc2C1O` (stereo not given), 113%.
